# System: PXR:RXRa (NR concentration 270 nM, RXRa partner concentration 90 nM)
# Assay: PBM binding z-score (relative to random genomic background probes); higher = stronger binding; sequences stand for … in GC…GCGATTGACAGCGTAGAATGAAGG
# Procedure, shortened: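 Ligand-free nuclear receptor dimers were bound for 1 h to custom Agilent 4×180K protein-binding microarrays. Detection used antibodies against each partner (one per run). Binding z-scores rest on regression-normalized fluorescence, with random background probes as the reference.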
row,Sequence,PBM binding z-score
1,CATACAGGTTCAGCTAGGCCAGAGTAGGGACGGC,0.759
2,TCGAGTAGGTTAGTCGGTGCATTCAGCCAACATA,0.147
3,CAACCTAGGTCACAGAGGTCAAAGTCCGTGCGTA,6.95
4,ATACCAAGGTGATGGTGAGGTCGTTGATACTAAC,2.71
5,ATCTCTAGGTAACCAACTTCAGTGAATGCCGAAC,-0.17
6,CGGCAAAGTTCAAGGTAACGTAACAGAAAGCAGC,4.05
7,CCTGCTTGGTCAATGGTCAGCTAAAGCAGCTCGC,-0.296
8,CGTCCAAGGTCAGAGAGATCAGTGAATGCCGAGT,2.74
9,ACAGGCAGGTGAGTGAAGGTAACTCAGCTGGACG,-0.384
10,TCTAGCGGGCCAGAGGGTCACTCAAGAGGTACGG,1.64
11,TCTATTAGCTGAAGGGCAACCGACGAGTCCGTTT,0.472
12,TCTTGTAGATCAATAGACGTTAAGAAAGTGCGCT,0.0599
13,CCTACTGGGCCACAAAAGGTCATTGATTCAGTGA,5.02
14,TAGCCTAGGGCAGATCGGGCCAGTATACGCTATA,-0.394
15,CCTTACGGGTCAAGGTTACAGCACGGGTGGTACG,3.4
16,CTTACTGGGCCAAAAAGGTCATTGATGCCGATAA,5.01
17,CATACAAGGTCAGCTAGGCCAGAGTAGGGACGGC,2.51
18,CCGGCTGGGGCAAGGTTACCATAACGCACAGCCA,0.337
19,GCAGACAGGTGAAGCGCAGGTAACTCAGGGTGGC,-0.484
20,AGTCAAAGTTCACTAGGTAAAGTAAGATTCAGCT,3.9

row,Sequence,PBM binding z-score
1,CGTCCAAGGTCAAGGTCAGGGAAAGAGACTCGAA,5.28
2,CAAACTAGGTCACCGGAATGTCAAAGTCCGCATG,2.31
3,TGAATGAGGTTAAAGATAAGGGAACGTGGCGTCG,1.37
4,ATCGAAAGGTCGTCAGGTGAGTATACAGAAAGGC,3.04
5,TCTATTAGTTGAAGGGCATCCGACGAGTCCGTTT,0.775
6,CGTAAAAGTTCAAGGTAACGTAACAGAAAGCAGC,3.49
7,TCAGAGAGGTGAAGGTAACTCAGGTACGCAGTCG,0.893
8,ATCTCTAGGTAAAGTGCAGTGAAAGATCGATAGA,-0.0343
9,ATCTCTAGGTAAAAGGTCAGTGAATCCCGAGGAT,3.49
10,TGAATGAGGTTATAGGATCAGGGAACGTTGCAAA,1.05
11,TGAATGAGGTTAGAGATCAGGGAACGTGGCGTCG,0.397
12,CGTCCATGGTCAGAGAGGTCAGTGAATGCCGAGT,3.11
13,TCTGCTAGTTCAACGATGGTCAGCTAATCTGCTA,0.51
14,GATACAGGATCAAGGCCAGAGTACGCGTATTGAT,-0.253
15,CATACTGGGCCATTCAGAGGTCATTGATCATATG,4.82
16,ATCTCTAGGTAAACTTCAGTGAAAGATCGATAGA,0.0812
17,TCGAGTAGGTTAGTCGGGGAATTCAGCCAACATA,-0.311
18,CTACCAAGTTGAACAAGGTCGTTGATTACTATTC,2.65
19,GCTGCTAGGTCAGGTTGGACAGCTAACGGGTACG,0.082
20,AATACAGGGTCACCGTAGGCCAGAGTACGCACAG,4.97

# Reference: the supplement of paper PMC6555819
